From ChEMBL document CHEMBL4513216, “Probing the Open Global Health Chemical Diversity Library for Multistage-Active Starting Points for Next-Generation Antimalarials” (ACS Infect Dis, 2020)
Hit rate of the full screen: of about 69,000 compounds, about 8,600 (12%) showed an effect of 50% or more. The sample holds strong results, similar compounds and a random draw of the others, so the mix is not that of the screen.

system: Plasmodium berghei; experiment: Screen against P. berghei liver stage (PbLuc), transformed with Luciferase, at 10uM; assay type: functional, HepG2; details: tested at 10 uM

Row | Compound | INHIBITION [%]
1 | Cn1cc(CN2CC[C@@H]3[C@@H](CO[C@H]3CNC(=O)c3ccco3)C2)cn1 | -16.9
2 | CC(NC(=O)N1CCN(c2nccs2)CC1)c1nncn1C (configuration not stated) | -15.5
3 | CN[C@@H](CO)C(=O)NCc1cc2n(n1)CCCN(C1CCCCC1)C2 | 12.5
4 | Cn1nccc1C1CCN(CC(O)c2cccc(F)c2)CC1 (configuration not stated) | 20.9
5 | CN(CCc1ccccc1)c1cnn(CC(=O)N2CCSCC2)c(=O)c1 | 38.5
6 | CCC[C@@H]1CN(Cc2cc(OC)c3c(c2)OCO3)C[C@H]1C(=O)O | 39.4
7 | CNc1nc(C)c(C(=O)N2C[C@@H]3CC[C@H]2CN(c2cnccn2)C3)s1 | -26.1
8 | COc1cccc(CN2CCCCCC2c2cccs2)c1O (configuration not stated) | 33.2
9 | N#CCCN(Cc1ccco1)C(=O)CN1CCCC1c1cccs1 (configuration not stated) | 29.4
10 | Cc1noc(C)c1C(=O)NCC(c1ccc(F)cc1)N(C)C (configuration not stated) | 23.4
11 | O=C1NC2(Cc3ccccc31)CN(CC1CCOCC1)C2 | 35
12 | CS(=O)(=O)CCCNC(=O)C1(c2cccc(Cl)c2)CC1 | 28.3
13 | Cc1nc(C)n(CC2CCCN(CCc3ccncc3)C2)n1 (configuration not stated) | 24
14 | Cc1cc(C(=O)N(C)CCCn2cccn2)nc(N)n1 | 64.1
15 | CC(C)CC(=O)N1Cc2ccccc2CC1C(=O)Nc1nccs1 (configuration not stated) | 31.6
16 | c1cc(CN2CCCn3nnc(COCC4CC4)c3C2)ccn1 | 42.1
17 | NC(=O)C1CCCN(C(=O)c2ccn(-c3ccc(F)cc3)n2)C1 (configuration not stated) | 0.914
18 | CCN1C[C@H]2CCN(C(C)=O)CC[C@H]2S1(=O)=O | -26.8
19 | O=C(NCc1cccs1)[C@H]1CC[C@@H]2[C@@H](CCN2Cc2ccoc2)O1 | -5.31
20 | COc1cccc(CC(=O)N2CCCC2c2nc(C)c(C)c(O)n2)c1 (configuration not stated) | 50.8
21 | Cc1cccc2cc(CO)c(N3Cc4cnc(C(C)(C)C)nc4C3)nc12 | 91.2
22 | CCOc1nnc(CN(CC)CC(=O)NC(C)(C)C)s1 | 24.7
23 | COCCN1CCC12CCN(C(=O)c1ccc3[nH]ccc3c1)C2 (configuration not stated) | 27.6
24 | CSCC(=O)N(C)Cc1cnn(-c2ccc(F)cc2)c1 | 13
25 | Cc1csc(N2CCC(NCC3(O)CCc4ccccc43)CC2)n1 (configuration not stated) | 42.6
26 | Cc1nccn1C1CCCN(C(=O)c2ccc3c(c2)CCC3)C1 (configuration not stated) | -0.96

Row | Compound | INHIBITION [%]
27 | Cc1cc(C(=O)NS(C)(=O)=O)c(C)n1-c1ccccc1 | 37.9
28 | COc1ccc(F)cc1S(=O)(=O)NCCn1cnc(C)cc1=O | 41.7
29 | CC(C)C1CN(S(=O)(=O)N(C)C)CCCN1Cc1ccc(F)cc1 (configuration not stated) | 12.8
30 | CCO[C@@H]1CC[C@H]2[C@H]1OCCN2Cc1ccc(F)cc1 | 8.52
31 | Cc1c[nH]c(CN(C)c2nc(C3CCCC3)nc3c2cnn3C)n1 | 60.1
32 | COCC(NC1CCN(CC(C)C)CC1)c1ccnn1C (configuration not stated) | -1.49
33 | N#Cc1nccnc1N1CCC(C(O)c2cccs2)CC1 (configuration not stated) | 42.4
34 | Cc1cccc(COC[C@@H]2CC[C@H]3[C@H](CCN3C(=O)CC3CC3)O2)n1 | 24.1
35 | Cc1nc2c(c(C)c1CC(=O)NCc1ccco1)c(=O)[nH]n2C | 13.6
36 | COc1ccc(S(=O)(=O)NC(=O)COC2CCCCC2)cc1 | 14.1
37 | c1cc(CN2CCC(c3nnc4n3CCCCC4)CC2)c2c(c1)OCO2 | 29.7
38 | COc1ccc(CN2C[C@@H]3OCCN(CCN(C)C)[C@@H]3C2)cc1 | 26.4
39 | CC(OCC1CC1)C(=O)Nc1ncn(CC(=O)N2CCCCCC2)n1 (configuration not stated) | 51.7
40 | Cn1cc(C2CCCN2Cc2csc(-c3ccccc3)n2)cn1 (configuration not stated) | -38.2
41 | NC(=O)C1CCN(C(=O)NC2CCc3cc(Cl)ccc32)CC1 (configuration not stated) | 18.4
42 | CCN(C)c1ncnc2c1CCN(c1ccc(C)nn1)CC2 | 39.4
43 | COCCNC(=O)NCc1cc(-c2cccs2)n(C2CCCC2)n1 | 43.9
44 | O=C(CC1CC1)N[C@@H]1CN(C(=O)c2ccoc2)C[C@@H]2CCCO[C@@H]21 | 71.1
45 | c1ccc(OCc2n[nH]c3c2CN(CC2CC2)C3)nc1 | -23.3
46 | Cn1cc(CN2CCCN(C(=O)c3cn4ccccc4n3)CC2)cn1 | 56.6
47 | COc1ccc(F)c(F)c1CN1CCC2(CC1)[C@H](O)C[C@@H]2OCCN | 7.31
48 | Cc1cccc(CN2CCc3[nH]nc(C(=O)N4CCOCC4)c3C2)n1 | 65.9
49 | Cc1nccn1CCN(C)c1cc(C(C)C)nc2ccnn12 | 51.3
50 | CC(=O)N1CCC2(CC1)CN(C)CC[C@H]2C(F)(F)F | -22.1
51 | CCn1ccnc1-c1nccn1-c1ccccc1CN1CCOCC1 | 58.3
52 | CN1C[C@H](c2ccccc2)[C@H]2CN(C(=O)Cc3ccc(O)cc3)CC[C@H]21 | 27.35

Row | Compound | INHIBITION [%]
53 | O=C(Cc1cccs1)NCc1ccnc(C2CCCOC2)n1 (configuration not stated) | 53.8
54 | CCn1ncc2c1CCCC2NCc1ccc(OC)cc1OC (configuration not stated) | 42
55 | CC(C)c1cc(C2CCN(Cc3cc(F)cc(F)c3)CC2)[nH]n1 | 49.5
56 | Cc1ccnc(C2CCCN2C(=O)c2cnccn2)n1 (configuration not stated) | 3.91
57 | COCCN(C)C[C@@H]1CCC[C@@H]2CN(Cc3ccc(OC)nc3)C[C@@H]21 | 20.1
58 | COCCn1c2c(ccc1=O)CCN(C(=O)NC1CC1)CC2 | -3.26
59 | Cc1nccc([C@H]2C[C@@H]3CCN(C(=O)c4c(C)noc4C)C[C@H]3O2)n1 | -3.88
60 | COC(=O)c1ccc2c(c1)CCCN2S(=O)(=O)c1cn(C)c(C)n1 | 2.25
61 | O=C(NC1CC1)c1nc(Cn2c(C(F)F)nc3ccccc32)no1 | 54.8
62 | Nc1nnnn1NCc1cccc2ccccc12 | 23.4
63 | CCOc1ccc(N(CC(=O)c2ccccc2)C2=NCCCCC2)cc1 | 68.7
64 | CN(Cc1ccccc1)C(=O)CN1CCCCC1Cn1cncn1 (configuration not stated) | 25.6
65 | CN(CCc1ccccc1)Cc1c(C2CC2)[nH]c2ncccc12 | 14.185
66 | CC(CN1CCC(c2ccccc2)CC1)n1cnc2ccccc21 (configuration not stated) | 56.2
67 | c1cc(COc2ccc(CNC3CCc4ncnn4C3)cc2)ccn1 (configuration not stated) | -1.76
68 | CC(C)(C)n1ncc2c1NC(=O)CC2c1ccccc1 (configuration not stated) | 5.65
69 | CC(C)(CN1CCC(Cc2cccc(C(=O)O)c2)C1)N1CCOCC1 (configuration not stated) | 1.71
70 | Cc1cc(C)nc(N2CC[C@H](Oc3ccccc3F)[C@@H](O)CC2)n1 | 42.6
71 | CCCc1cc(=O)[nH]c(-c2cccc(CN3CCCCCC3)c2)n1 | 43.9
72 | CN1CC(c2ccccc2)CC12CCN(C(=O)c1ccc(Cl)cc1)CC2 (configuration not stated) | 37.6
73 | COc1cccc(N2CCN(CC(O)c3cc(C)sc3C)CC2)c1 (configuration not stated) | 63.1
74 | CCOC(=O)c1nc(COc2c(C)occc2=O)no1 | 41.7
75 | CCn1nc(C)c2nnn(CC(=O)Nc3cccc(C)c3)c(=O)c21 | 42.4
76 | CS(=O)(=O)Nc1ccn(Cc2cccc(F)c2)n1 | 49.1
77 | CCc1cc(N2CCC(NCCSc3nnnn3C)CC2)nc(C)n1 | 61.8
78 | Fc1ccccc1CN1CCC(c2noc(-c3ccccn3)n2)CC1 | -23.4

Row | Compound | INHIBITION [%]
79 | Cc1ccc(S(=O)(=O)N2CC[C@@H]3C[C@H](NC(=O)c4n[nH]cc4Cl)[C@@H]32)cc1 | 6.521
80 | CN1CCNC(=O)C12CCN(C(=O)c1ccc3[nH]c(=O)[nH]c3c1)CC2 | 38.2
81 | CCN1Cc2nccn2CC(COCc2csc(C)n2)C1 (configuration not stated) | 8.66
82 | COc1cc(N2CC[C@@H]3O[C@H](C(=O)N(C)C)C[C@@H]32)ncn1 | -20.1
83 | Clc1cc(CN2CCCC(Cn3cncn3)C2)c2ncccc2c1 (configuration not stated) | 76.2
84 | CCc1cccc(CC)c1NC(=O)c1ccccc1N(C)S(C)(=O)=O | 26.9
85 | N#Cc1cccc(CN2CC3(CCCCN3c3cccnc3)CC2=O)c1 (configuration not stated) | 57.1
86 | Cc1nc(C)c(C(=O)N2Cc3ccccc3OCC2Cn2ccnc2)s1 (configuration not stated) | 51.7
87 | Cc1cc(-c2cnc(N3CCN(C)CC3)nc2-c2ccc(C)s2)on1 | 69.4
88 | COCCCN1CCCN(C(C)C(=O)Nc2ccnn2C(C)C)CC1 (configuration not stated) | 0.139
89 | O=C(c1ccsc1)N1CCC2(CCN(Cc3ccccn3)C2=O)C1 (configuration not stated) | -5.08
90 | CCCN(C)c1ncc2c(n1)N(C)CCN(CC1CC1)C2=O | 5.56
91 | Cc1ccsc1C(=O)N1C[C@@H]2CN(Cc3ccoc3)CCO[C@@H]2C1 | 2.27
92 | Cc1nc(CN(C)c2nccc(N(C)C)n2)cs1 | 51.5
93 | O=C(CCn1ccc2ccccc21)Nc1ccnn1CC1CCOC1 (configuration not stated) | 10.1
94 | COCCOCCNC(=O)c1ccc(N2CCC(C)=N2)cc1 | 50.1
95 | NC(=O)c1ccc(NC2CCOC3(CCCC3)C2)nn1 (configuration not stated) | 7.18
96 | CCOCCN1CCN(c2ccc(C#N)cn2)CC1 | 45.4
97 | Cn1ccnc1CNC(=O)c1cncc(C2CCNCC2)n1 | 27.6
98 | CS(=O)(=O)N1CCC2(CC1)CC(Oc1ccccn1)CO2 (configuration not stated) | 10.7
99 | COc1ccc(F)c(-c2cc(NCCO)nc(N)n2)c1 | -76.6
100 | O=C(NCC(F)(F)F)C1CSCN1S(=O)(=O)c1ccc(F)cc1Cl (configuration not stated) | -19.6
101 | C[C@@H]1CN(c2nc3c(cc2C(N)=O)CCC3)C[C@]1(C)O | -13.8
102 | CCOC(=O)CNC(=O)NCc1cc(C)n(-c2ccc(OC)cc2)c1C | 21.7
